According to the supplement of paper PMC4840960:

System: E18 rat cortical neuron-glia co-culture
Assay: myelination (MBP fiber length per Olig2+ nucleus), % of 1 µM DAPT response (DMSO = 0) (% of DAPT); higher = more myelination, active = 50 or more
Details: 5 µM; treatment time: 8 days (DIV5-DIV13)
How it was run: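 Rat cortical co-cultures from E18 tissue were dissociated with papain and plated at 20,000 cells/well on 96-well plates coated with poly-d-lysine/laminin. From DIV5 to DIV13, library compounds were added at 1 or 5 µM in myelination medium. After fixation in 4 % paraformaldehyde, cultures were immunostained for MBP and Olig2 and counterstained with DAPI, and four 10X fields were analysed in each of duplicate wells. The myelination value is the length of continuous straight MBP fibers per Olig2+ nucleus, normalised so that 0.1 % DMSO is 0 and a 1 µM positive control is 100.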

myelination, inactive:
O=C(NCC1CCCCN1)c1cc(OCC(F)(F)F)ccc1OCC(F)(F)F (stereo unspecified) [Flecainide] < -49.1
OCCN1CCN(CCCN2c3ccccc3Sc3ccc(C(F)(F)F)cc32)CC1 [Fluphenazine] < -37.3
CC(C)c1ccc2c(c1)c(SC(C)(C)C)c(CC(C)(C)C(=O)O)n2Cc1ccc(Cl)cc1 < -35.1
Cc1cccc(CN2CCN(C(c3ccccc3)c3ccc(Cl)cc3)CC2)c1 (stereo unspecified) [Meclizine] < -51.3
CC(C)(C)NC(=O)[C@@H]1C[C@@H]2CCCC[C@@H]2CN1C[C@@H](O)[C@H](Cc1ccccc1)NC(=O)[C@H](CC(N)=O)NC(=O)c1ccc2ccccc2n1 [Saquinavir] < -37.3
Cc1c2oc3c(C)ccc(C(=O)N[C@@H]4C(=O)N[C@H](C(C)C)C(=O)N5CCC[C@H]5C(=O)N(C)CC(=O)N(C)[C@@H](C(C)C)C(=O)O[C@@H]4C)c3nc-2c(C(=O)N[C@@H]2C(=O)N[C@H](C(C)C)C(=O)N3CCC[C@H]3C(=O)N(C)CC(=O)N(C)[C@@H](C(C)C)C(=O)O[C@@H]2C)c(N)c1=O [Dactinomycin] < -33.5
CSc1ccc2c(c1)N(CCC1CCCCN1C)c1ccccc1S2 (stereo unspecified) [Thioridazine] < -29.5
COc1cccc2c1C(=O)c1c(O)c3c(c(O)c1C2=O)C[C@@](O)(C(=O)CO)C[C@@H]3O[C@H]1C[C@H](N)[C@H](O)[C@H](C)O1 [Doxorubicin] < -69.3
C[C@@H]1C[C@H]2[C@@H]3CCC4=CC(=O)C=C[C@]4(C)[C@@]3(F)[C@@H](O)C[C@]2(C)[C@@]1(O)C(=O)CO [Dexamethasone] < -84.9
C[C@@H]1CN(CCCn2c3ccccc3c3ccccc32)C[C@H](C)N1 [Rimcazole] < -33.5
Nc1nc(O)c2ncn(CCC(CO)CO)c2n1 [Penciclovir] < -37.3
